Experimental data reported in the supplement of paper PMC4206467.

These compounds were tested on Perkinsus marinus PRA240 (assay: ATP content (proliferation) relative to DMSO control; higher = more parasite growth (less inhibition)). Settings: 20 µM; 4 days.
Method: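 Perkinsus marinus PRA240 trophozoites (2-5x10^6 cells/ml, 100 µl, 96-well) were exposed once to MMV Malaria Box compounds at 20 µM (0.1% DMSO) in triplicate. ATP content (ATPlite bioluminescence) was read at day 4 post-exposure and normalised to DMSO + cells control wells (100% activity). Compounds were identified by joining plate and well to the Malaria Box list.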

Compound	ATP content [%]
CCCCC(O)(c1ccc(Cl)cc1)C(CN1CCOCC1)c1ccc(Cl)cc1 (configuration not stated)	131
C=CCc1c(C)nc2ccccc2c1O	48
CC(=O)c1sc(NC(=O)Nc2ccc(C)cc2C)nc1C	68.1
COc1ccc(-c2cn3c(C(=O)Nc4ccccc4Cl)c(-c4ccccc4)c4c3n2CCCC4)cc1	99.7
O=C(Nc1ccc(-c2nc3cc4ccccc4cc3[nH]2)cc1)c1cccc(Br)c1	124
CCCCCCC(O)(c1ccc(F)cc1)C(CN1CCOCC1)c1ccccc1 (configuration not stated)	127
Cc1ccccc1OCCSc1nc2ccc(NC(=O)c3ccccc3)cc2s1	50.6
O=C(Nc1ccc(CN2CCOCC2)cc1)c1ccc(-c2ccc(Br)cc2)o1	89.4
COc1ccc(C2N(C)c3ccccc3N2C)cc1	101
Cc1ccc2nc(C)cc(Nc3cccc(C(F)(F)F)c3)c2c1	121
COc1cccc(C2(C)Nc3ccccc3-c3nc4ccccc4n32)c1 (configuration not stated)	144
COc1cc(SC)ccc1C(=O)N1CCCC(C)C1 (configuration not stated)	134
COc1ccc(-c2nonc2NC(=O)c2cccc(C)c2)cc1OC	82.6
CCOc1cc(Cl)c(C(C)NC(=O)c2cccc(OC)c2)cc1OCC (configuration not stated)	85.3
CCOc1ccc(-c2nc(NC(=O)c3cccc(S(C)(=O)=O)c3)sc2C)cc1	79.8
Cc1ccc(C(=O)c2oc3ccc4c(C)cc(=O)oc4c3c2C)cc1	123
CC1=C(CC(=O)c2cccc([N+](=O)[O-])c2)C(=O)c2ccccc2C1=O	136
O=C(NC1CCN(Cc2ccccc2)CC1)c1cc(-c2cccnc2)nc2ccc(Cl)cc12	137
CN(C)c1ccc(-c2nc3cc(N)ccc3[nH]2)cc1	0.856

Compound	ATP content [%]
COc1cc(-c2nc(-c3ccccc3)c(-c3ccccc3)[nH]2)cc(OC)c1O	61.1
CCOc1ccc(N2C(N)=NC(N)=NC2(C)C)cc1	114
O=C(CCc1ccccc1)c1ccccc1OCC(O)CN1CCCCC1 (configuration not stated)	62.3
O=C1c2ccccc2-c2nnc(-c3ccc(Br)cc3)cc21	67.7
Cc1ccc2cc3c(N)c4c(C)ccc(C)c4nc3nc2c1	142
COCCN(C(=O)Cc1cccs1)C(C(=O)NCc1ccc(OC)cc1)c1ccc(C(C)C)cc1 (configuration not stated)	37.2
O=C(NC1CCN(Cc2ccccc2)CC1)c1cc2nc(-c3ccc(Cl)s3)cc(C(F)(F)F)n2n1	118
N=c1n(CCN2CCCCC2)c2ccccc2n1CC(=O)c1ccc(Cl)c(Cl)c1	111
COc1ccc(-c2cc(=O)oc3c4c(ccc23)OCN(Cc2ccc(F)cc2)C4)cc1	130
FC(F)(F)c1cccc(CNC2CCN(CCc3ccccc3)CC2)c1	95.6
CC(O)(c1ccc(Cl)cc1)C(CN1CCCCC1)c1ccccc1 (configuration not stated)	79.2
Cc1cccc(N2C(=O)C3C(C2=O)C2(c4ccccc4)C(=O)C3(c3ccccc3)C(c3ccc4c(c3)OCO4)=C2c2ccc3c(c2)OCO3)c1 (configuration not stated)	110
O=C(NC1CCN(Cc2ccccc2)CC1)c1cc(-c2ccncc2)nc2ccc(Cl)cc12	172
CCN1CCN(c2c(C(=O)c3ccccc3)cnc3cc(OC)c(OC)cc23)CC1	199
N#Cc1nc(Cc2cccc3ccccc23)oc1N1CCN(C(c2ccccc2)c2ccccc2)CC1	132
N=c1c2ccccc2nnn1-c1cccc(C(F)(F)F)c1	67.7
CCOc1ccccc1CN1CCc2nc3cc(C(C)(C)C)nn3c(O)c2C1	51.7
Clc1cc(Br)ccc1-c1ccc(CNCC2CCNCC2)o1	243
